71 compounds from PubChem BioAssay AID1851 (National Center for Advancing Translational Sciences (NCATS), 2009) can be followed below.

Broadly, the AC50 is the concentration giving half of the maximal activity seen.

In all, about 16,000 compounds went through this assay and about 4,000 (25%) were called active. About 26% were inconclusive and are not listed. A selection follows. A number with no mark means an inactive call. The call rests on the fitted dose curve; in most records, active means well fitted curve in the direction sought with a large enough effect; inconclusive means small, poorly fitted or top-dose-only effect, or effect the other way; inactive means no such curve, though single readings can be large or run the other way.
On the % scale 0 is the no-effect control and ±100 the full control effect.

The target in this experiment is Cytochrome P450 2C9 (Homo sapiens) (UniProt P11712). The experiment can be described thus: Cytochrome panel assay with activity outcomes. The settings on record: recombinant CYP, pro-luciferin dealkylation, luminescence, p450-cyp2c9; series mostly up to 57.1 µM; activity, negative = inhibition: at the top concentration.
Chain of Cytochrome P450 2C9 (Homo sapiens) (P11712 whole entry, looked up): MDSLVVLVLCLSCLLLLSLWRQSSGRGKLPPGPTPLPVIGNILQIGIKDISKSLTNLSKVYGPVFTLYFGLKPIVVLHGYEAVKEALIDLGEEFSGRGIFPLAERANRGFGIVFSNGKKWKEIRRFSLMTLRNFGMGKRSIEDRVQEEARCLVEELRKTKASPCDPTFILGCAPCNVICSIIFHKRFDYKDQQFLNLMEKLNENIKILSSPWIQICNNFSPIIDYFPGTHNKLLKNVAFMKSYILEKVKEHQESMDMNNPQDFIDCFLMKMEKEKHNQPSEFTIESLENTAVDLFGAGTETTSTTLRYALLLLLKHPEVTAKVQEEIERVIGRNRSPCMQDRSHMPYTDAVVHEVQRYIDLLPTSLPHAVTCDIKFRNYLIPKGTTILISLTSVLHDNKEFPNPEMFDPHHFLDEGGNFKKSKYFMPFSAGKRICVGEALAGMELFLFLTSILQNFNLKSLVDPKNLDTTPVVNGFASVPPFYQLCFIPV
Take `Cc1cc(O)c(C(C)C)cc1CN1CCCCC1`: the activity, negative = inhibition is -3.21% [at 11.4 µM].
Take `C=CCn1c(SCc2ccc(C(=O)Nc3ccccc3)cc2)nnc1-c1ccccc1`: the AC50 was 3.98 µM (active).
As to `N#C/C(=C\Nc1ccccn1)C(=O)C1CC1`, the “activity, negative = inhibition” value was 2.34% [at 11.4 µM].
For the compound `COc1cccc(/C=N/NC(=O)C(=O)NCc2cccnc2)c1`, the AC50 is 22.4 µM (active).
As for `C=CC1=C[C@@H](O)C2OC2C12OCCCO2` (stereo partly specified), the activity, negative = inhibition is 12.2% [at 11.4 µM].
Consider `c1ccc2c(-n3ccnc3)nc(-c3ccoc3)nc2c1`, for which the activity, negative = inhibition is -6.66% [at 2.29 µM].
In the case of `CN1CCN(C(=O)c2ccc(-n3cccc3)cc2)CC1`, the “activity, negative = inhibition” value was 9.87%.
In the case of `O=[N+]([O-])c1ccc2c(c1)Cc1cc(N=Cc3ccc4c(c3)OCO4)ccc1-2`, the activity, negative = inhibition was -3.27% [at 11.4 µM].
Consider `c1cncc(CNc2cc(-c3ccoc3)ncn2)c1`, for which the activity, negative = inhibition was 2% [at 2.29 µM].
Still for that read-out and setting: the same measure for `COC(=O)N1CCC2(CCN(Cc3nccs3)CC2)CC1`: 6.72%.
Consider `COc1ccccc1CCn1c(=O)c(-c2cccc(Cl)c2)nc2cncnc21`, for which the AC50 was 1 µM (active).
In the case of `O=C(O)[C@H](CCc1ccccc1)N1C(=O)c2ccccc2C1=O`, the activity, negative = inhibition was -7.78% [at 11.4 µM].
The same measure, in the same setting: the same measure for `N#CCCn1c(=O)c(-c2ccc(F)cc2)nc2cnc(Oc3cccc(Cl)c3)nc21`: 26.5%.
Regarding `COCC(=O)N1CCC2(CC1)CN(Cc1ccccc1OC)C2`, the “activity, negative = inhibition” value is 16.9%.
`CCc1cc2c(NCCO)ncnc2s1`: the AC50 was 1.58 µM (active).
For the compound `CCNc1ncc2nc(-c3cc(F)cc(F)c3)c(=O)n(Cc3cccs3)c2n1`, the “activity, negative = inhibition” value is 25.7%.
As for `Nc1cc(Cl)nc(N/N=C/c2ccccc2[N+](=O)[O-])n1`, the “activity, negative = inhibition” value was 15.6%.
In the case of `CC(Sc1ccc2c(c1)OCCO2)C(=O)Nc1ncc(Cl)cc1Cl` (stereo unspecified), the AC50 was 3.98 µM (active).
Regarding `C=CCNC(=O)CC(=O)N/N=C/c1cccc(Br)c1`, the “activity, negative = inhibition” value was -4.91%.
`CC1CC2=C(NC(=S)NC2c2ccc(F)cc2)/C(=C/c2ccc(F)cc2)C1` (stereo unspecified): the AC50 was 8.91 µM (active).
Take `CN(c1ccccc1)c1nc(-n2ccnc2)nc(-n2ccnc2)n1`: the AC50 is 0.282 µM (active).
Same read-out and setting: the same measure for `CN1CCN(c2ncc3nc(CCc4ccccc4)c(=O)n(Cc4cccs4)c3n2)CC1`: 25.1 µM (active).
As for `O=C(O)C[C@@H](C(=O)O)C1c2ccccc2-c2ccccc21`, the activity, negative = inhibition is -12.1% [at 11.4 µM].
Still for that read-out and setting: then `NS(=O)(=O)c1ccc(N=Nc2cc3ccccc3c(C(=O)O)c2O)cc1`, with -1.93% [at 11.4 µM].
Still for that read-out and setting: the same measure for `CN1CCN(c2nc(-c3ccccc3C(F)(F)F)nc3ccccc23)CC1`: 1.94% [at 2.29 µM]; for `NC(=O)CNC(=O)[C@@H]1CC2(CC(c3ccccc3)=NO2)CN1C(=O)c1ccc(Br)cc1` (stereo partly specified): -2.63%.
Regarding `COC(=O)CCC(=O)NNC(=O)c1ccc(Br)cc1`, the “activity, negative = inhibition” value is -18%.
`CCOc1ccc(/C(O)=C2/C(=O)C(=O)N(CCCn3ccnc3)C2c2cccs2)cc1Cl` (stereo unspecified): the AC50 was 5.01 µM (active).
As to `COc1ccc(C(=O)N2CCC3(CC2)CN(C(=O)Nc2cccc(C#N)c2)C3)cc1`, the “activity, negative = inhibition” value was -1.23%.
Same read-out and setting: the same measure for `Cc1cc(=O)[nH]c(-n2[nH]c3c(c2=O)CCCC3)n1`: -22.4%.
For `COc1ccc(C(=O)[C@H](Br)[C@H](Br)C(=O)O)cc1`, the activity, negative = inhibition is -11.2% [at 11.4 µM].
As for `O=C(/C=C/c1cccc(Cl)c1)Nc1ccncc1`, the AC50 is 0.0447 µM (active).
Turning to `COc1ccc(NC(=O)N2CCC3(CC2)CCN(S(C)(=O)=O)CC3)cc1`, the AC50 is 15.8 µM (active).
For the compound `O=C1C2Sc3[nH]c(=O)sc3C(c3ccccc3)C2C(=O)N1c1ccccc1` (stereo unspecified), the half-maximal activity concentration (AC50) is 12.6 µM (active).
`S=c1[nH]nc(CCc2ccccc2)n1Cc1ccccc1`: the AC50 is 7.94 µM (active).
As to `CCOC(=O)c1c(C)[nH]c2ccc3c(c12)CN1CCc2cc(OC)ccc2[C@@H]1O3`, the “activity, negative = inhibition” value is 8.04%.
Regarding `CC(C)CO/N=C1/C[C@@H](O)[C@@H](O)[C@@H]2[C@@H]3C(=O)N(C[C@@H]4CCCO4)C(=O)[C@H]3CC[C@H]12`, the activity, negative = inhibition was 9.45% [at 11.4 µM].
Regarding `CCN1CCC[C@@H]1CNC(=O)c1cc(S(N)(=O)=O)ccc1OC`, the “activity, negative = inhibition” value was -0.608%.
Still for that read-out and setting: then `COCC(=O)N/N=C/c1ccc(Sc2nc3ccccc3s2)o1`, with 2.01%.
Take `COC(=O)C(Cc1ccc(OC(=O)c2ccc(C(F)(F)F)cc2)cc1)N1Cc2ccccc2C1=O` (stereo unspecified): the AC50 is 8.91 µM (active).
As to `Cc1ccc2c(c1)N(CC(=O)NCc1cccs1)C(=O)C(C)O2` (stereo unspecified), the “activity, negative = inhibition” value is 24.4%.
As for `Cc1nn(Cc2ccccc2Cl)c(C)c1NC(=O)CCCn1nc(C)c([N+](=O)[O-])c1C`, the “activity, negative = inhibition” value is -26.2%.
`O=C(Nc1ccccc1)N1CCC2(CC1)CCN(C(=O)c1cnccn1)CC2`: the “activity, negative = inhibition” value was 12.7%.
`Cn1c(=O)c2[nH]c(CCCCc3nc4c([nH]3)c(=O)n(C)c(=S)n4C)nc2n(C)c1=S`: the activity, negative = inhibition was -2.51% [at 11.4 µM].
For `CCC(C)NS(=O)(=O)c1ccc(NC(=O)CCC2CCCCC2)cc1` (stereo unspecified), the “activity, negative = inhibition” value was -16.8%.
The same measure, in the same setting: the same measure for `CCCn1cnc2c(SCC(=O)O)nc(N)nc21`: 3.25% [at 11.4 µM].
`CC1(C)Cc2c(C#N)c(SCc3ccccc3)nc(N3CCOCC3)c2CO1`: the AC50 is 0.708 µM (active).
The same measure, in the same setting: the same measure for `O=C(COC(=O)c1cccnc1Nc1cccc(C(F)(F)F)c1)NCc1ccc2c(c1)OCO2`: 3.55 µM (active).
`O=C(O)c1c2c(c(O)c3c1CN(C1CCCCC1)CO3)OCN(C1CCCCC1)C2`: the activity, negative = inhibition was -1.96% [at 11.4 µM].
In the case of `C=CCOC(=O)/C(=C\c1cccc2ccccc12)NC(=O)c1ccccc1`, the AC50 was 1.41 µM (active).
Turning to `Cc1ccc2c(c1)N(CC(=O)NC1CCC(C)CC1)C(=O)CO2` (stereo unspecified), the “activity, negative = inhibition” value is -22.9%.
`Cc1nc(N2CCOCC2)nc(N2CCN(c3ccccc3)CC2)c1[N+](=O)[O-]`: the half-maximal activity concentration (AC50) was 3.16 µM (active).
The same measure, in the same setting: then `CC(C)C(=O)Nc1ccc(Sc2ccc(F)cc2)cc1`, with 14.1 µM (active).
In the case of `Cc1ccccc1-c1cc(C(=O)n2cccn2)c2cc(Cl)ccc2n1`, the half-maximal activity concentration (AC50) is 5.01 µM (active).
On to `O=C(NC1(C(F)(F)F)C(=O)Nc2c1c(=O)[nH]c(=O)n2-c1ccc(F)cc1)c1cccnc1` (stereo unspecified), for which the “activity, negative = inhibition” value is -9.59%.
Take `O=C(CCNC(=O)Cn1cnc2ccccc2c1=O)NCC1COc2ccccc2O1` (stereo unspecified): the AC50 was 10 µM (active).
As to `NS(=O)(=O)c1ccc(N=C2C(=O)Nc3ccccc32)cc1`, the activity, negative = inhibition is 0.554% [at 11.4 µM].
Same read-out and setting: the same measure for `O=C(O)c1nnsc1COCc1ccccc1`: -2.96% [at 11.4 µM].
Regarding `Cc1nn(Cc2c(F)c(F)c(F)c(F)c2F)c(C)c1NC(=O)c1c(-c2ccccc2)nn(-c2ccccc2)c1C`, the AC50 was 7.08 µM (active).
Same read-out and setting: then `Cc1nc(SCC(=O)Nc2ccc3c(c2)OCCO3)c2oc3ccccc3c2n1`, with 2 µM (active).
With `CCc1nnc(NC(=O)c2c(C)nn(-c3ccccc3)c2Cl)s1`, the AC50 was 8.91 µM (active).
As to `O=c1c(-c2ccccc2)nc2cnc(N3CCOCC3)nc2n1C1CC1`, the AC50 was 10 µM (active).
Regarding `CO[C@H]1COC(=O)C/C=C\[C@@H](C)COC(=O)[C@@H](C)NC(=O)C/C=C\[C@@H]1C`, the activity, negative = inhibition is -12.1% [at 11.4 µM].
As for `COc1ccc(C(C(=O)NC2CCCC2)N(Cc2ccc(F)cc2)C(=O)c2ccn[nH]2)cc1OC` (stereo unspecified), the “activity, negative = inhibition” value is -29.6%.
The same measure, in the same setting: then `CC1=NCC[N@@+]1(CCc1ccccc1)Cc1ccccc1`, with -1.38% [at 11.4 µM].
Still for that read-out and setting: then `Cn1c(C[C@@H](O)c2nc3ccccc3n2C)nc2ccccc21`, with 5.4% [at 11.4 µM].
As to `CC(=O)NCCNc1nc(-c2ccc(C(=O)N(C)C)cc2)nc2ccccc12`, the activity, negative = inhibition was 6.97% [at 2.29 µM].
In the case of `CCc1ncc(CO)n1Cc1cccc2ccccc12`, the activity, negative = inhibition was -1.15% [at 11.4 µM].
In the case of `O=C(CSc1nnc(CNc2ccc(F)cc2)o1)N1c2ccccc2Sc2ccccc21`, the AC50 is 4.47 µM (active).
As to `COc1cc(C2NC(=O)NC(O)(C(F)(F)F)C2C(=O)c2ccc(Cl)cc2)ccc1O` (stereo unspecified), the “activity, negative = inhibition” value is -18.5%.
The same measure, in the same setting: the same measure for `CC(C)NC[C@@H](O)COc1ccccc1-n1cccc1`: 6.41%.
